Screens deposited in PubChem BioAssay by National Center for Advancing Translational Sciences (NCATS).
Sm TGR inh = qHTS Assay for the Inhibitors of Schistosoma Mansoni Peroxiredoxins; Potency, µM (highest dose often 114 µM), without a hit: at the top dose activity change, negative = inhibition, usual class: inhibitors; 3% of 360,000 active; AID 485364, 2010; purified TGR, DTNB reduction, TNB absorbance 405 nm; Schistosoma mansoni thioredoxin glutathione reductase (TGR), Q962Y6; further: on the % scale 0 is the no-effect control and ±100 the full control effect; nearly all actives have a fitted effect of over 60% in size
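First, TGR (20 nM dispensed) and NADPH were mixed with compound. Second, a 15 min room-temperature incubation followed. Third, further NADPH and then DTNB were added to start the reaction. Finally, TNB absorbance was monitored kinetically.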
SARS PLpro yeast = qHTS of Yeast-based Assay for SARS-CoV PLP; S. cerevisiae expressing SARS-CoV PLpro, growth rescue; Potency, µM (top dose mostly 32.9 µM), for inactives: top-dose activity, positive = growth rescue, most hits filed as activators; 0.19% of 330,000 active; AID 485353, 2010; calls by dose curve; further: 0% is about no effect; nearly all actives have a fitted effect of over 55% in size
RE007 growth inh = qHTS Assay for Inhibitors of the HIV-1 protein Vpr; S. pombe RE007 Vpr strain, BacTiter-Glo ATP luminescence, 24 h; Potency, µM (titrated, usually from 92.2 µM), for the others: at the top dose activity change, negative = less growth, most hits filed as inhibitors; 0.21% of 360,000 active; AID 651644, 2012; active means well fitted falling curve with a large enough effect; inconclusive means small, poorly fitted or top-dose-only effect; inactive means no such curve, though single readings can be large or run the other way; further: on the % scale 0 is the no-effect control and ±100 the full control effect; nearly all actives have a fitted effect of over 50% in size
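Fission yeast RE007 carrying one integrated HIV-1 vpr copy, seeded at OD 0.01 in PMG+AL medium with 23 nL pinned compound. Grown 24 h at 30 degrees; viability read by BacTiter-Glo luminescence after 5 min.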
AmpC inh detg = qHTS Inhibitors of AmpC Beta-Lactamase (assay with detergent); AmpC hydrolysis of nitrocefin, absorbance 480 nm, 0.01% Triton; 0.041% of 370,000 active; Potency, µM (highest dose often 114 µM), inactives show at the highest dose activity change, negative = inhibition, usual class: inhibitors; P00811; AID 485294, 2010;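 further: 0% = no-compound wells and -100% = no-enzyme wells; nearly all actives have a fitted effect of over 25% in size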
Target sequence (P00811 whole entry, looked up): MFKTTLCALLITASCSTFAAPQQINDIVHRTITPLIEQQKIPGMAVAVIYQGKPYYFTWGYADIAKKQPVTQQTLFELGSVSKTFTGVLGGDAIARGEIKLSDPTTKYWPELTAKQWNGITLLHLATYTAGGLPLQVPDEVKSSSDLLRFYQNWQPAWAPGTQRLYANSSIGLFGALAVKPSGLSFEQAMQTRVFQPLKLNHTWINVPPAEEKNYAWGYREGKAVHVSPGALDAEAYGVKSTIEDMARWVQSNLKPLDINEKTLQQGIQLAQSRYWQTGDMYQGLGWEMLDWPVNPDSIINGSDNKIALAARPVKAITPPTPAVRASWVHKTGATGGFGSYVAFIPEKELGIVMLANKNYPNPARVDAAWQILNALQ
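20 mM phosphate pH 7.0 + 0.01% (detergent screen) or 0.0001% Triton X-100; 5.3 nM AmpC reagent; cpd preinc 15 min RT; nitrocefin (800 uM stock) to start; A480 q20 s × 4 min; Activity was normalised to no-enzyme and no-compound control wells.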
AmpC no deterg = qHTS Inhibitors of AmpC Beta-Lactamase (assay without detergent). P00811. AmpC nitrocefin hydrolysis, absorbance 480 nm, 0.0001% Triton. Potency, µM (series often up to 57.1 µM), without a hit: at the highest dose activity change, negative = inhibition, actives largely listed as inhibitors. 0.52% of 330,000 active;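 further: plate controls were no compound for no effect and no enzyme for full effect; nearly all actives have a fitted effect of over 20% in size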
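20 mM phosphate pH 7.0 + 0.01% (detergent screen) or 0.0001% Triton X-100; 5.3 nM AmpC reagent; cpd preinc 15 min RT; nitrocefin (800 uM stock) to start; A480 q20 s × 4 min; Activity was normalised to no-enzyme and no-compound control wells.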
TbPYK inhibitor = qHTS of Trypanosoma Brucei Inhibitors; pyruvate kinase (Trypanosoma brucei), Q57TT1; TbPYK enzyme, Kinase-Glo Plus ATP luminescence, 45 min; Potency, µM (series often up to 76.8 µM), for the others: top-dose activity, negative = inhibition, most hits filed as inhibitors; 0.12% of 410,000 active; AID 624173, 2012; further: on the % scale 0 is the no-effect control and ±100 the full control effect; nearly all actives have a fitted effect of over 50% in size
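Quantitative HTS: titrated library compounds versus trypanosomal pyruvate kinase in TEA buffer (pH 7.2) containing KCl, MgCl2, BSA and Tween-20. Reactions were initiated with ADP, 130 uM final. Kinase-Glo Plus luminescence was read after 45 min at RT.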
Starred values were filed as active, the others as inactive. An excerpt weighted towards active compounds, which were near 3.3% of everything screened. Unless noted, the call rests on the fitted dose curve; in most records, active means well fitted curve in the direction sought with a large enough effect; inconclusive means small, poorly fitted or top-dose-only effect, or another doubt; inactive means no such curve, though single readings can be large; an effect the other way counts as inactive or inconclusive. Potency means the concentration at half of the fitted maximal effect.

For COc1ccc(-n2c(Cc3cccn3C)nnc2SCC(=O)Nc2ccc(Cl)cc2)cc1 the results were Sm TGR inh 50µM*, SARS PLpro yeast 3%, RE007 growth inh -12%, AmpC inh detg 6%, AmpC no deterg 1µM* and TbPYK inhibitor -1%.
`COc1cccc(NC(=O)Nc2ccc3c(c2)N(C)C(=O)CS3)c1` gave Sm TGR inh 0%, SARS PLpro yeast -9%, RE007 growth inh -5%, AmpC inh detg -7%, AmpC no deterg 3.2µM* and TbPYK inhibitor -4%.
CCOC(=O)c1c(CCl)nc2ccccc2c1-c1ccccc1 was read as Sm TGR inh 25µM*, SARS PLpro yeast -2%, RE007 growth inh -9%, AmpC inh detg -6%, AmpC no deterg -41% and TbPYK inhibitor -9%.
Cc1ccc2scc(N3CCN(c4ccccc4)CC3)c(=O)c2c1 was read as Sm TGR inh 2%, AmpC inh detg 17% and TbPYK inhibitor 2%.
For O=C(O)C1=C[C@H](c2ccc3c(c2)OCO3)C[C@H](OCc2ccc(CO)cc2)O1 the results were RE007 growth inh 57% and TbPYK inhibitor -32%.
CCc1ccccc1NC(=O)Cn1c(=O)n(CCc2ccccc2)c(=O)c2sc3ccccc3c21 was read as Sm TGR inh -5%, AmpC inh detg 1% and TbPYK inhibitor 6%.
For Cc1cccc(-n2c(SCC(=O)Nc3ccc(C)c(C)c3)nc3n[nH]c(C)c3c2=N)c1 the results were Sm TGR inh -1%, AmpC inh detg -5% and TbPYK inhibitor -6%.
`CCOC(=O)c1c(S(=O)(=O)N2CCC(C(=O)N3CCN(c4cc(C)ccc4C)CC3)CC2)c(C)n(C)c1C` gave Sm TGR inh -6%, AmpC inh detg -7% and TbPYK inhibitor -8%.
CCOc1ccccc1CNC(=O)c1ccc(Cn2c(=O)c3cccn3c3cccnc32)cc1 was read as Sm TGR inh -2%, AmpC inh detg 4% and TbPYK inhibitor -4%.
For COc1cccc(CNc2nc3ccccc3c3nc(-c4cccc(C)c4)nn23)c1 the results were Sm TGR inh 2%, AmpC inh detg 6% and TbPYK inhibitor -13%.
`O=C1c2ccccc2C(=O)N1/N=C/c1ccc(O)c(O)c1O` gave Sm TGR inh 50µM*, SARS PLpro yeast inconclusive, RE007 growth inh -8%, AmpC inh detg -1%, AmpC no deterg -50% and TbPYK inhibitor inconclusive.
Screening CCN(CC)S(=O)(=O)c1ccc2c(c1)c(=O)c(C(=O)N1CCN(c3cc(Cl)ccc3C)CC1)cn2C returned Sm TGR inh 8%, AmpC inh detg 1% and TbPYK inhibitor 1%.
`Cc1nc2ccccc2c(=O)n1/N=C/c1ccccc1O` gave Sm TGR inh 3%, SARS PLpro yeast 0%, RE007 growth inh -3%, AmpC inh detg -7%, AmpC no deterg -13% and TbPYK inhibitor -1%.
`COc1ccccc1N1C(=N)S/C(=C\c2ccc(-c3ccccc3C(=O)O)o2)C1=O` gave Sm TGR inh 20µM*, SARS PLpro yeast 15%, RE007 growth inh 33%, AmpC inh detg inconclusive, AmpC no deterg -21% and TbPYK inhibitor -21%.
For COc1ccc(/C=C2\C(=O)ON=C2c2cccc([N+](=O)[O-])c2)cc1 the results were Sm TGR inh 11µM*, SARS PLpro yeast -1%, AmpC inh detg 3% and AmpC no deterg -49%.
Screening Cc1ccc(/C=[N+](\[O-])c2ccc(N(C)C)cc2)c2nsnc12 returned Sm TGR inh 28µM*, SARS PLpro yeast -33%, RE007 growth inh 4µM*, AmpC inh detg -12%, AmpC no deterg -7% and TbPYK inhibitor -20%.
Screening CCOC(=O)COc1cc(-n2c(=S)[nH]c3ccccc3c2=O)c(Cl)cc1Cl returned Sm TGR inh 0%, SARS PLpro yeast 3%, RE007 growth inh -19%, AmpC inh detg inconclusive, AmpC no deterg 18µM* and TbPYK inhibitor 6%.
For Cc1ccc(S(=O)(=O)C(CNC(=O)C(=O)NCc2ccc(Cl)cc2)c2ccco2)cc1 (stereo not given) the results were Sm TGR inh inconclusive, AmpC inh detg -3% and TbPYK inhibitor 0%.
Screening O=C(NC(=S)Nc1cccc(F)c1)c1cccc([N+](=O)[O-])c1 returned Sm TGR inh 20µM*, SARS PLpro yeast -1%, AmpC inh detg -7%, AmpC no deterg -28% and TbPYK inhibitor 3%.
CCc1ccc(-c2nc(CS(=O)CC(=O)O)c(C)o2)cc1 (stereo not given) was read as Sm TGR inh 0.35µM*, SARS PLpro yeast -3%, RE007 growth inh -4%, AmpC inh detg -7%, AmpC no deterg -16% and TbPYK inhibitor -10%.
For CS(=O)(=O)OCC(O)C(O)COS(C)(=O)=O (stereo not given) the results were TbPYK inhibitor 4%.
Screening C=CCOc1cccc(C2C(C(=O)c3ccc(C)o3)=C(O)C(=O)N2Cc2ccncc2)c1 (stereo not given) returned Sm TGR inh inconclusive, SARS PLpro yeast 1%, RE007 growth inh 3%, AmpC inh detg -11%, AmpC no deterg -14% and TbPYK inhibitor -27%.
Screening Cn1c(=O)c2cn3c(c2n(C)c1=O)C(c1ccccc1)CC(c1ccccc1)=N3 (stereo not given) returned Sm TGR inh 13µM*, RE007 growth inh -10%, AmpC inh detg 0% and TbPYK inhibitor -24%.
Screening Cc1cccc(NC(=O)CSc2ccc(-c3ccco3)nn2)c1 returned Sm TGR inh 20µM*, SARS PLpro yeast 19%, RE007 growth inh -18%, AmpC inh detg inconclusive, AmpC no deterg 3% and TbPYK inhibitor 0%.
COc1ccccc1CNC(=O)c1cc2sccc2n1Cc1ccc(Cl)cc1 was read as Sm TGR inh 10%, AmpC inh detg 19% and TbPYK inhibitor 6%.
For CCCS(=O)(=O)c1c(S(=O)(=O)CCC)c2c(N)cccn2c1C(=O)c1ccc(F)cc1 the results were Sm TGR inh 22µM*, SARS PLpro yeast 1%, RE007 growth inh 5%, AmpC inh detg 4%, AmpC no deterg -5% and TbPYK inhibitor -10%.
